Data as given in PubChem BioAssay (NCATS).
For part of these data: Potency and affinity values are given separately. Calls of active or inactive are those of the source. How the calls were made is not given here.

Legend:
[1] = Ebola virus entry assay, green fluorescence channel
[2] = Ebola virus entry assay, blue channel fluorescence
[3] = Ebola virus entry assay, ratio channel
[4] = Ebola virus entry assay, green channel fluorescence
[5] = Ebola virus entry assay, reporter ratio channel; Channel type: primary
[6] = Ebola virus entry assay, blue channel (ratio component)
Wherever efficacy is given: 0% is about no effect.

O=c1[nH]c2cc(C(F)(F)F)c(N3CCOCC3)cc2n(CP(=O)(O)O)c1=O
inactive: efficacy [1] -34.7% | outcome [2] | outcome [3] | outcome [4] | outcome [5] | outcome [6]

C[C@@H](O)[C@H]1C(=O)N2C(C(=O)O)=C([C@H]3CCCO3)S[C@H]12
inactive: efficacy [1] -19.1% | outcome [2] | outcome [3] | outcome [4] | outcome [5] | outcome [6]

COc1ccc2c(c1)C(=O)N(CCc1ccc(S(=O)(=O)NC(=O)NC3CCCCC3)cc1)C(=O)C2(C)C
inactive: efficacy [1] -16.1% | outcome [2] | outcome [3] | outcome [4] | outcome [5] | outcome [6]

C=C1C[C@H]2[C@@H]3C=C(C)C4=CC(=O)CC[C@]4(C)[C@H]3CC[C@]2(C)[C@@]1(OC(C)=O)C(C)=O
inactive: efficacy [1] -35.6% | outcome [2] | outcome [3] | outcome [4] | outcome [5] | outcome [6]

COc1ccc(CCC(C)=O)cc1
inactive: efficacy [1] 11.4% | outcome [2] | outcome [3] | outcome [4] | outcome [5] | outcome [6]

O=C1CC2(CCCC2)CC(=O)N1CCCCN1CCN(c2ncccn2)CC1
active: AC50 [3] 22.4 µM | AC50 [5] 22.4 µM
inactive: efficacy [1] 11.1% | outcome [2] | outcome [4] | outcome [6]

CC(=C(CCOC(=O)C(C)C)SSC(CCOC(=O)C(C)C)=C(C)N(C=O)Cc1cnc(C)nc1N)N(C=O)Cc1cnc(C)nc1N
inactive: efficacy [1] -18% | outcome [2] | outcome [3] | outcome [4] | outcome [5] | outcome [6]

CCOc1ccccc1C(N)=O
inactive: efficacy [1] -14.9% | outcome [2] | outcome [3] | outcome [4] | outcome [5] | outcome [6]
